In the library only some 2.9% were active in any assay of this set; here they are far more common.
DRD3 antagonist: antagonists of human D3 dopamine receptor; P35462; D3R cells, DiscoveRx beta-arrestin luminescence, antagonist mode; stronger effect = lower value; max response, negative = inhibition, %; 2.5% of 360,000 active; AID 652054; in the data active = max response below about -50%; inconclusive = no clear call, values can overlap the other calls; note: % is set by controls: 0 for no effect and ±100 for the full control effect
Target sequence (P35462 whole entry, looked up): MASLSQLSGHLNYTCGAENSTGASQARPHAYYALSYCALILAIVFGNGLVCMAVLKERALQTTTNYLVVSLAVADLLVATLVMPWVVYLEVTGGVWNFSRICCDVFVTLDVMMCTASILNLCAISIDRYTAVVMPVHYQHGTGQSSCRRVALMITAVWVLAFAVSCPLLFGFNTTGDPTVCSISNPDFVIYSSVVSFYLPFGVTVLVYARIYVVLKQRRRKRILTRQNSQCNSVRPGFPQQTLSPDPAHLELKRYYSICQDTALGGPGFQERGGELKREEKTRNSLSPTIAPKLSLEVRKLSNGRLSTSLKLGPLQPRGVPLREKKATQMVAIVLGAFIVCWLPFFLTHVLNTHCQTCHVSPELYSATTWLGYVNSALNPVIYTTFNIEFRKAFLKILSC
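Cells plated overnight at 1500 cells/well, then exposed to library compounds with dopamine controls for 90 minutes at 37 degrees C. DiscoveRx reagent added for 30–60 minutes at room temperature; luminescence read, quantitative HTS format.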
TRPML1 agonist: agonists of human TRPML1 channel; TRPML1-expressing cells, Ca2+ dye fluorescence, FDSS; activation, % (concentration not given with the values); 0.12% of 410,000 active; in the data active = activation above about 50%; inconclusive = mostly about 30% to 49%; note: 0% is about no effect
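Kinetic FDSS Ca2+ read in Tet-induced TRPML1-DL cells (ABD Ca8 dye plus quencher, 45-90 min RT loading): baseline, then compound, then 110 s agonist window; EC80 agonist 54-4 at 4uM final added afterwards for a 110 s antagonist window.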
TRPML1 blocker: human mucolipin-1 channel inhibition | TRPML1-inducible cells, Ca2+ dye fluorescence, FDSS; stronger effect = lower value; inhibition of EC80 agonist-evoked calcium signal | activity change, negative = inhibition, % (test concentration not listed) | Q9GZU1 | 0.02% of 390,000 active; in the data active = activity change below about -50%; inconclusive = between about -30% and that limit;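 note: stimulus is agonist 54-4 at its EC80 concentration; % is set by controls: 0 for no effect and ±100 for the full control effect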
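Tet-induced TRPML1-DL cells loaded with Ca8 no-wash calcium dye were read kinetically on FDSS. Compound addition was followed by EC80 agonist 54-4 (4 uM final); inhibition was read over 110 s.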
D3 ag: D3 dopamine receptor (human) agonism; D3R DiscoveRx beta-arrestin cells, luminescence, 90 min; max activation, %; 0.58% of 410,000 active; AID 652048; in the data active = max activation above about 30%; note: 0% is about no effect
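Agonist-mode cell screen: cells plated at 1500/well and incubated overnight at 37 °C, then exposed to library compounds for 90 min at 37 °C. Detection reagent was added for 30–60 min at room temperature, and luminescence was read.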
An asterisk follows results filed as active; ? = inconclusive; · = no result shown; ! = a repeat was not active.

SMILES	DRD3 antagonist	TRPML1 agonist	TRPML1 blocker	D3 ag
N/C(=N\N=C\c1ccc([N+](=O)[O-])cc1)c1nonc1N	-3.2	-0.4	9.0	0.8
Oc1ccc(Br)cc1C1C=C(c2ccc3c(c2)OCO3)NC(c2c(F)cccc2Cl)N1 (configuration not stated)	·	1.7	-8.8	·
C/C=C(\C)C(=O)NCCN1C2=NC[C@H](Cc3ccccc3)N2C[C@@H]1Cc1ccc(OC)cc1	-52.5*	-0.5	-0.1	0.0
COc1cc2c(cc1OC)C(COc1ccccc1OC)N(C(=O)COc1ccc(Cl)cc1)CC2 (configuration not stated)	·	2.1	16.7	4.7
CCn1c(=S)sc2c(=O)n(CC(=O)Nc3ccccc3C(F)(F)F)c(C)nc21	-6.8	-1.3	1.7	31.8*
CCc1nnc(NS(=O)(=O)c2ccc(NC(=S)NC(=O)/C=C/c3ccc(OC)cc3)cc2)s1	-72.8*	0.2	33.1	-30.5
CC1(C)CC(=O)C2=C(C1)OC1=C(C(=O)CC(C)(C)C1)C2c1ccc(O)c([N+](=O)[O-])c1	0.4	1.9	28.3	-0.2
O=c1oc2cc(Oc3c([N+](=O)[O-])cc(C(F)(F)F)cc3[N+](=O)[O-])ccc2c2c1CCCC2	-89.9*	-1.1	2.6	6.5
COc1cc(C2C(C(=O)c3cccs3)=C(O)C(=O)N2c2cc(C)on2)ccc1O (configuration not stated)	0.0	1.0	-4.2	-2.5
Cc1ccc2[nH]cc(C(O)c3c[nH]c4ccc(C)cc34)c2c1	·	-0.2	·	·
CC(C)c1ccc(OCC(=O)N(Cc2cccs2)C2CCS(=O)(=O)C2)cc1 (configuration not stated)	·	-0.9	-7.6	8.3
CN(Cc1c(O)ccc2c1oc(=O)c1ccccc12)C1CCCCC1	-57.4*	3.6	-10.0	-57.9
CC(C)(C)c1ccc(C(=O)NC2CCN(Cc3ccccc3)CC2)cc1	-118.3*	1.1	27.6	-8.4
CCCC(=O)Nc1sc(C)c(-c2ccc(C(C)CC)cc2)c1C#N (configuration not stated)	41.5	0.5	-14.9	30.4*
CCS(=O)(=O)c1ncc(Cl)c(C(=O)N(Cc2ccccc2)Cc2ccco2)n1	·	6.3	-18.2	-22.0
CC(=O)N1CCN(Cc2cc(=O)oc3cc(C)c(C)cc23)CC1	-80.0*	-0.2	·	-4.2
Cc1ccc(O)c(N=CC2=C(O)c3ccccc3C2=O)c1	-53.6*	1.0	1.8	-11.9
COc1ccc(CC(CC(=O)O)C(=O)Nc2ccc(Cl)c(Cl)c2)cc1 (configuration not stated)	-19.4	0.1	9.6	-10.9
COc1ccc(C(=O)NCc2ccc(OCCN(C)C)cc2)cc1OC	-72.4*	-0.3	-9.2	-75.9
CCCS(=O)(=O)c1nc(S(=O)(=O)c2ccc(C)cc2)c(N2CCN(CCO)CC2)s1	-91.5*	-0.1	-1.0	-6.1
O=C(Nc1nccs1)[C@@H]1CC=C[C@@H]2CCN(C3CCCCC3)C(=O)[C@@H]21	·	-0.7	·	·
O=C(CSc1ncc(-c2ccccc2)n1C1CCCC1)N1CCc2ccccc21	-84.7*	2.3	18.6	-35.5
O=C(NCCN1CCN(c2cccc(Cl)c2)CC1)Nc1ccccc1	-91.2*	-0.3	7.7	-3.7
CCCS(=O)(=O)NC(=O)C1(C)CCN(C(=O)COc2ccc(Cl)cc2Cl)C1 (configuration not stated)	14.0	-0.4	·	75.8*
COC(=O)[C@@H]1OC(=O)[C@H]2O[C@@]23[C@@]1(C)CC[C@@H]1[C@@]2(C)C=CC(=O)OC(C)(C)[C@@H]2CC(=O)[C@]13C	0.0	-0.3	-10.2	45.7*
SMILES	DRD3 antagonist	TRPML1 agonist	TRPML1 blocker	D3 ag
COc1ccc(N=N/C(=C\O)C(=O)c2cccs2)cc1	13.1	-0.1	-4.8	21.1
COc1ccccc1CNS(=O)(=O)CCNC1CC1	-3.2	-0.7	-6.7	32.1*
CN(CC/C=C1/c2ccccc2CSc2ccccc21)CCCO	?	1.1	14.3	-16.6
COC(=O)c1ccc(OCCN2CCCCCC2)cc1	-27.4	-0.5	-9.2	-12.7
COc1ccc(NC(=O)CN(C)C(=O)C2=COCCO2)cc1	-58.8*	0.2	28.4	1.1
COCc1cc(O)c(O)c(O)c1-c1c(COC)cc(O)c(O)c1O	·	-0.4	·	·
COc1ccc(C(=O)NNC(=S)NC(=O)c2cc(-c3ccccc3)nc3ccccc23)cc1	-8.1	5.2	-3.2	-8.5
O=C1NC[C@H](CCCCN2CCN(Cc3ccccc3)C(=O)C2=O)N(CC2CCCCC2)C1=O	-20.4	0.1	·	-11.8
N#CC(C#N)=C1C=CC=CN1/C(=C\c1ccco1)C(=O)c1ccccc1	-106.4*	4.6	4.7	-12.3
CN(Cc1ccccc1)C1CCCN(C(=O)c2ccc(Cl)s2)C1 (configuration not stated)	-81.9*	1.3	-6.4	-11.5
